Data as given in PubChem BioAssay (NCATS).
Values without a mark were called inactive. Inconclusive results are not listed. Where a call stands in place of a potency, no number is given. Calls of active or inactive are those of the source. Calls come from the whole dose curve; as a rule, active = well fitted curve in the direction sought with a large enough effect; inconclusive = small, poorly fitted or top-dose-only effect, or another doubt; inactive = no such curve, though single readings can be large; an effect the other way counts as inactive or inconclusive. Where a SMILES comes first, the peptide text is derived from it.

System: not listed separately
Test: Primary fluorescence-based thiol-reactive (MSTI) qHTS assay for identification of artifact compounds. (AID 1845221); note: nearly all actives have a fitted effect of over 65% in size; note: potency is the fitted concentration of half-maximal effect;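 for activity change, negative = thiol reactive: thiol-reactive compounds lower the probe fluorescence signal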
Conditions: MSTI thiol-reactivity probe, 1 h; series mostly up to 53.8 µM
Method in brief: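 qHTS titration of compound; 4 uM MSTI, PBS pH 7.4, 2% DMSO; 1 h RT, dark; fluorescence 525/598 nm; normalized to Acetyl-MSTI and MSTI; 4-parameter Hill fit.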
In the case of `C=CC(C)(O)CC/C=C(\C)C(=O)O[C@@H]1[C@@H](O)[C@H](OC(C)(C=C)CC/C=C(\C)C(=O)O)O[C@H](CO)[C@H]1OC(=O)/C(C)=C/CCC(C)(O)C=C` (some centres undefined), the Potency is reported as “inactive”. For `CC(=O)O[C@@H]1C=C2[C@H](CC[C@@]3(C)[C@@]2(O)CC[C@H]2Cc4c([nH]c5ccccc45)[C@@]23C)O[C@@H]1C(C)(C)O`, the Potency was 4.12 µM (active). In the case of `O=C(OC[C@H]1O[C@@H](Oc2ccccc2CO)[C@H](O)[C@@H](O)[C@@H]1O)c1ccccc1`, the Potency is reported as 10.4 µM (active). `CC1(C)CC[C@]2(C(=O)O[C@@H]3O[C@H](CO[C@@H]4O[C@H](CO)[C@@H](O)[C@H](O)[C@H]4O)[C@@H](O)[C@H](O[C@@H]4O[C@H](CO)[C@@H](O)[C@H](O)[C@H]4O)[C@H]3O)[C@H](O)C[C@]3(C)C(=CCC4[C@@]5(C)CC[C@H](O[C@@H]6OC[C@@H](O)[C@H](O)[C@H]6O)[C@@](C)(C(=O)O)C5CC[C@]43C)[C@@H]2C1` (some centres undefined) gave an activity change, negative = thiol reactive of 59.1% [at 11.5 µM]. For `C=C1CC[C@@]2(OC1)O[C@H]1CC3[C@@H]4CC=C5C[C@H](O[C@H]6OC[C@@H](O)C(O)[C@@H]6O[C@@H]6O[C@@H](C)[C@H](O)[C@@H](O[C@@H]7O[C@H](CO)[C@@H](O)[C@H](O)[C@H]7O)[C@H]6O)C[C@@H](O)[C@]5(C)C4CC[C@]3(C)[C@H]1[C@@H]2C` (some centres undefined), the activity change, negative = thiol reactive was 124% [at 11.5 µM]. With `O=C(OC[C@H]1O[C@@H](Oc2ccccc2COC(=O)C2(O)C=CCCC2O)[C@H](O)[C@@H](O)[C@@H]1O)c1ccccc1` (some centres undefined) the Potency was 5.19 µM (active). In the case of `CNC(C)C(=O)NC(C(=O)N1CCCC1C(=O)Nc1cccc2ncccc12)C(C)C` (centres undefined), the Potency is reported as “inactive”. For `CC1(C)CC[C@]2(C(=O)O[C@@H]3O[C@H](CO[C@@H]4O[C@H](CO)[C@@H](O)[C@H](O)[C@H]4O)[C@@H](O)[C@H](O[C@@H]4O[C@H](CO)[C@@H](O)[C@H](O)[C@H]4O)[C@H]3O)CC[C@]3(C)C(=CCC4[C@@]5(C)CC[C@H](O[C@@H]6OC[C@@H](O)[C@H](O)[C@H]6O)[C@@](C)(C(=O)O)C5CC[C@]43C)[C@@H]2C1` (some centres undefined), the activity change, negative = thiol reactive was 183% [at 11.5 µM]. With `O=C(O)CC/C=C\C[C@H]1CO[C@@H](c2ccccc2Cl)O[C@H]1c1ccccc1O` the Potency was “inactive”.

System: Nanoluciferase (engineered Oplophorus gracilirostris luciferase)
Test: Primary Nanoluciferase (NLuc) qHTS assay for identification of artifact compounds. (AID 1845222)
Conditions: NLuc-conditioned medium, Nano-Glo luminescence, 5 min; series mostly up to 54.1 µM
Method in brief: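 Luminescence read-out of secreted NLuc in S16 cell conditioned medium (1:55); compounds tested with 15 min RT preincubation, then Nano-Glo substrate 1:100, 5 min. % inhibition vs no-enzyme and DMSO controls, 4-parameter Hill fit.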
For `CC[C@@H]1C(=O)O[C@]23C=C[C@@H]4C(C(=O)OC)=CO[C@H](O[C@@H]12)[C@@H]43`, the Potency was “inactive”. Compound `C=C1CC[C@]2(C(=O)O[C@@H]3O[C@H](CO)[C@@H](O)[C@H](O)[C@H]3O)CC[C@]3(C)C(=CCC4[C@@]5(C)C[C@H](O)[C@@H](O[C@@H]6O[C@H](C(=O)O)[C@@H](O)[C@H](O)[C@H]6O)[C@](C)(C=O)C5CC[C@]43C)C2C1` (some centres undefined) has an activity, negative = inhibition of 1.82% [at 11.6 µM]. In the case of `C[C@@H]1O[C@@H](O[C@H]2[C@H](O)[C@@H](O)[C@H](OC(=O)[C@]34CCC(C)(C)C[C@H]3C3=CCC5[C@@]6(C)CC[C@H](O[C@@H]7O[C@H](C(=O)O)[C@@H](O)[C@H](O)[C@H]7O)C(C)(C)C6CC[C@@]5(C)[C@]3(C)CC4)O[C@@H]2CO)[C@H](O)[C@H](O)[C@H]1O` (some centres undefined), the activity, negative = inhibition is reported as -3.67% [at 11.6 µM]. In the case of `CC(=O)C1CCC(=O)N1Cc1ccccc1` (centres undefined), the Potency is reported as “inactive”. In the case of H-DPPDPDRFYGMM-NH2, the Potency is reported as “inactive”. For `C[C@@H]1O[C@@H](O[C@H]2[C@H](O)[C@@H](O)[C@H](OC[C@H]3O[C@@H](OC(=O)[C@]45CCC(C)(C)C[C@H]4C4=CCC6[C@@]7(C)C[C@@H](O)[C@H](O)[C@@](C)(CO)C7[C@H](O)C[C@@]6(C)[C@]4(C)CC5)[C@H](O)[C@@H](O)[C@@H]3O)O[C@@H]2CO)[C@H](O)[C@H](O)[C@H]1O` (some centres undefined), the activity, negative = inhibition was 1.41% [at 11.6 µM]. With `COc1cccc(Cn2ncc3c4sc(S(C)=O)cc4n(C)c3c2=O)c1` (centres undefined) the Potency was “inactive”. For `CCCC1=CC2=C(CO1)C(=O)C(C)(O)C(OC(=O)c1c(C)cc(OC)cc1O)C2` (centres undefined), the Potency was “inactive”. With `CO[C@H]1c2cc(C(C)C)c(O)c(O)c2[C@@]23CCCC(C)(C)C2[C@@H]1OC3=O` (some centres undefined) the Potency was “inactive”. In the case of `C=C1CCC2C(C)(C)CC(O)CC2(C)C1CCC(C)CCOC(=O)CCC(=O)O` (centres undefined), the Potency is reported as “inactive”. In the case of `CC(=O)O[C@@H](C[C@@H]1C=C(C)C(=O)O1)[C@H](C)[C@H]1CCC2[C@@]3(C)CC[C@H](O[C@@H]4O[C@H](CO)[C@@H](O)[C@H](O)[C@H]4O[C@@H]4O[C@@H](C)[C@H](O)[C@@H](O)[C@H]4O)C(C)(C)C3CC[C@@]2(C)[C@@]12COC(=O)C2` (some centres undefined), the activity, negative = inhibition is reported as -4.12% [at 11.6 µM]. For `CC1CC2(O)OC(=O)C3=C2C(CCC3)[C@@]12C[C@@H](c1ccoc1)OC2=O` (some centres undefined), the Potency was “inactive”. With `COc1cc(C(=O)OCC2=CCC3C(C(=O)O)=COC(O[C@@H]4O[C@H](CO)[C@@H](O)[C@H](O)[C@H]4O)C23)ccc1O` (some centres undefined) the Potency was “inactive”. In the case of `CC(=O)O[C@H]1[C@H](O[C@H]2CC[C@]34C[C@]35CC[C@]3(C)[C@@H]([C@@]6(C)CC[C@@H](C(C)(C)O)O6)[C@@H](O)C[C@@]3(C)[C@@H]5C[C@H](O[C@@H]3O[C@H](CO)[C@@H](O)[C@H](O)[C@H]3O)[C@H]4C2(C)C)OC[C@@H](OC(C)=O)[C@@H]1O`, the Potency is reported as “inactive”. With `CC(C)[C@@H](C(=O)O)N1Cc2c(cc(O)c3c2O[C@]2(C3)[C@H](C)CCC3C(C)(C)[C@H](O)[C@H](O)C[C@@]32C)C1=O` (some centres undefined) the Potency was “inactive”. Work on `C/C=C/C=C/[C@@H]1O[C@](O)([C@H](CC)C(=O)NC/C=C/C=C(\C)[C@@H](OC)[C@@H](C)[C@@H]2O[C@H](/C=C/C=C/C=C(\C)C(=O)c3c(O)ccn(C)c3=O)[C@H](O)[C@@H]2O)[C@H](O)[C@H](O)C1(C)C` yielded an activity, negative = inhibition of -0.199% [at 11.6 µM]. For `CCCCC(=O)N1c2ccccc2NC2=C(C(=O)CCC2)C1c1ccccc1Cl` (centres undefined), the Potency was “inactive”. For `CC(C)(O)C(O)C(=O)OCc1ccc(O[C@@H]2O[C@H](CO)[C@@H](O)[C@H](O)[C@H]2O)cc1` (some centres undefined), the Potency was “inactive”. Work on `COc1cc(C)c(C(=O)NC2C(C)OC(OC3CCC(C)C4C3C=C(C)C3/C(C)=C\CC/C(C)=C/C5(C)C=C(C(=O)O)C(C)CC56OC(=O)/C(=C(\O)C34C)C6=O)C(O)C2(C)O)c(O)c1` (centres undefined) yielded an activity, negative = inhibition of 4.93% [at 11.6 µM]. With `CC1=C2C[C@@]3(C)[C@@H](CCC[C@@H]3C)C[C@@]2(O)OC1=O` the Potency was “inactive”. With `C/C=C1/CC2C(=O)Nc3cc(O)c(OC)cc3C(=O)N2C1` (centres undefined) the Potency was “inactive”. In the case of `CC(=O)NC(Cc1ccccc1)C(=O)NC(C(=O)O)C(C)C` (stereo not drawn) (Ac-Phe-Val-OH; configuration not given here), the Potency is reported as “inactive”. In the case of `COc1ccc(C2(O)c3ccccc3NC(=O)C2OC)cc1` (centres undefined), the Potency is reported as “inactive”. In the case of `Cc1oc(S(=O)(=O)N2CCCCC2)cc1NC(=O)Nc1ccccc1`, the Potency is reported as “inactive”. For `O=C(/C=C/c1ccc(O)cc1)OC[C@H]1O[C@@H](O/C(=C\c2ccccc2)C(=O)O)[C@H](O)[C@@H](O)[C@@H]1O`, the Potency was “inactive”. For `COC(=O)C1=CO[C@@H](O[C@@H]2O[C@H](CO)[C@@H](O)[C@H](O)[C@H]2O)/C(=C\CO)[C@@H]1CC(=O)OCCc1ccc(O)cc1`, the Potency was “inactive”. With `C=CC(C)(C)C12Nc3c(ccc4c3OC(C)(C)C=C4)C1(O)CC1C(=O)N3CCCC3C(=O)N12` (centres undefined) the Potency was “inactive”. Compound `CC(=O)O[C@@H]1[C@H](O[C@@H]2OC[C@](O)(CO)[C@H]2O)[C@@H](O[C@@H]2O[C@@H](C)[C@H](O)[C@@H](O[C@@H]3O[C@H](CO)[C@@H](O)[C@H](O)[C@H]3O)[C@H]2O)[C@H](OC(=O)[C@]23CCC(C)(C)C[C@H]2C2=CCC4[C@@]5(C)C[C@H](O)[C@H](O[C@@H]6O[C@H](C(=O)O)[C@@H](O)[C@H](O)[C@H]6O)[C@@](C)(C(=O)O)C5CC[C@@]4(C)[C@]2(C)CC3)O[C@@H]1C` (some centres undefined) has an activity, negative = inhibition of 0% [at 11.6 µM]. In the case of `COc1ccc(CC(NC(C)=O)C(=O)O)cc1` (centres undefined), the Potency is reported as “inactive”. `COC1CC(O[C@H]2CC[C@@]3(C)C(=CC[C@]4(O)C3[C@H](O)[C@@H](O)[C@]3(C)[C@@H]([C@H](C)O)CC[C@@]34O)C2)OC(C)C1OC1CC(OC)C(OC2CC(OC)C(OC3OC(C)C(OC4OC(CO)C(O)C(O)C4O)C(OC)C3O)C(C)O2)C(C)O1` (some centres undefined) gave an activity, negative = inhibition of 0% [at 11.6 µM]. For `C=CC(C)(O)CC/C=C(\C)C(=O)O[C@@H]1[C@@H](O)[C@H](OC(C)(C=C)CC/C=C(\C)C(=O)O)O[C@H](CO)[C@H]1OC(=O)/C(C)=C/CCC(C)(O)C=C` (some centres undefined), the Potency was “inactive”. In the case of `CC(=O)O[C@@H]1C=C2[C@H](CC[C@@]3(C)[C@@]2(O)CC[C@H]2Cc4c([nH]c5ccccc45)[C@@]23C)O[C@@H]1C(C)(C)O`, the Potency is reported as “inactive”. For `O=C(OC[C@H]1O[C@@H](Oc2ccccc2CO)[C@H](O)[C@@H](O)[C@@H]1O)c1ccccc1`, the Potency was “inactive”. With `CC1(C)CC[C@]2(C(=O)O[C@@H]3O[C@H](CO[C@@H]4O[C@H](CO)[C@@H](O)[C@H](O)[C@H]4O)[C@@H](O)[C@H](O[C@@H]4O[C@H](CO)[C@@H](O)[C@H](O)[C@H]4O)[C@H]3O)[C@H](O)C[C@]3(C)C(=CCC4[C@@]5(C)CC[C@H](O[C@@H]6OC[C@@H](O)[C@H](O)[C@H]6O)[C@@](C)(C(=O)O)C5CC[C@]43C)[C@@H]2C1` (some centres undefined) the activity, negative = inhibition was -3.16% [at 11.6 µM]. With `C=C1CC[C@@]2(OC1)O[C@H]1CC3[C@@H]4CC=C5C[C@H](O[C@H]6OC[C@@H](O)C(O)[C@@H]6O[C@@H]6O[C@@H](C)[C@H](O)[C@@H](O[C@@H]7O[C@H](CO)[C@@H](O)[C@H](O)[C@H]7O)[C@H]6O)C[C@@H](O)[C@]5(C)C4CC[C@]3(C)[C@H]1[C@@H]2C` (some centres undefined) the activity, negative = inhibition was -1.92% [at 11.6 µM].
